In PubChem BioAssay AID651821 (The Scripps Research Institute Molecular Screening Center, 2012):
Hit rate of the full screen: of about 370,000 compounds, about 4,700 (1.3%) were called active. Only a selection was taken, and actives are over-represented in it overall. A number with no mark means an inactive call.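 How the source made its calls: active means inhibition above the plate cutoff, the mean of all test compounds on that plate plus 3 SD (cut at about 35% in these data); inactive means the rest.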

Assay: binders of r(CAG) RNA repeats, primary screen, biochemical, fluorescence (AID 651821);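 further: 0% = DMSO alone and 100% = 100 µM mitoxantrone as full dye displacement; higher means more dye released from RNA so lower well fluorescence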
Settings: r(CAG) RNA repeat, TO-PRO-1 dye displacement fluorescence; at 3 µM; stronger effect = higher value

Row | Compound | inhibition
1 | CCOC(=O)N1CCN(C(=O)C[C@H]2C[C@@]3(C(=O)OC)C(=C[C@H](C(C)(C)C)O[C@@H]3C)N(Cc3ccc(Cl)cc3Cl)C2=O)CC1 | 7.87%
2 | CCC(c1ccc(NC(=O)OC(C)(C)C)cc1)c1cc(OC)cc(OC)c1 (stereo unspecified) | 3.19%
3 | Cc1cccc(C)c1NC(=O)C(c1cccc2ccccc12)n1c(=O)c(-c2ccco2)nc2ccccc21 (stereo unspecified) | 43.8% (active)
4 | Cc1cc(O)c(NC(=O)c2ccc(C)c([N+](=O)[O-])c2)cc1C | 4.43%
5 | CC(=O)N(c1ccc2oc(=O)sc2c1)S(=O)(=O)c1ccc(C)cc1 | 42.4% (active)
6 | COCCNC(=S)N(C)[C@H]1C[C@H]2c3[nH]c4ccccc4c3CCN2C[C@H]1[C@H](C)O | 0.81%
7 | CCOC(=O)C1CSCCS(=O)(=O)N1Cc1ccc(Cl)cc1 (stereo unspecified) | 1.28%
8 | C[C@@H](NC(=O)c1ccccc1OCC(=O)Nc1ccc(I)cc1)C(=O)N(C)Cc1ccccc1 | 5.02%
9 | COC(=O)c1c(NC(=O)C2CC(C)=C(C)CC2C(=O)O)sc2c1CCCCC2 (stereo unspecified) | 53.5% (active)
10 | Cc1cc(NS(=O)(=O)c2ccc(NC(=O)CSc3nnc(SCc4ccc(F)cc4)s3)cc2)nc(C)n1 | 43.9% (active)
11 | C=CC1=CCN(S(=O)(=O)C(C)(C)C)[C@@H]1CCO | 8.95%
12 | CC1CCCCN1S(=O)(=O)c1ccc(C(=O)Nc2nnc(-c3cccs3)o2)cc1 (stereo unspecified) | 49% (active)
13 | COc1ccc2[nH]c3c(C)c4cc[n+](C)cc4c(C)c3c2c1 | 39.2% (active)
14 | COc1ccc(CNS(=O)(=O)c2cc(-c3cc(C)no3)ccc2C(C)C)cc1 | 1.21%
15 | CCN(CC)C(=O)CSC(Nc1cccc(F)c1)=C(C#N)C#N | 56.7% (active)
16 | CCc1ccc(NC(=O)CCNS(=O)(=O)c2cccs2)cc1 | -0.02%
17 | Cc1ccc(C)c2c1cc(C)c1nnc(SCC(=O)Nc3cccc(C(=O)O)c3)n12 | 2.06%
18 | O=C(N/N=C/c1ccsc1)c1cc(O)cc(O)c1 | 9.53%
19 | C=C(C)C#CC(Cc1ccccc1)NCC1CC1 (stereo unspecified) | 0.83%
20 | COC(=O)[C@@]12CCCCC3=C1N(CCC3)C(=O)[C@H]2CC(=O)NCc1cccc2ccccc12 | 3.84%
21 | CN1C[C@]2(C=C3CCCCC3n3c(=O)n(-c4ccccc4)c(=O)n32)N=C1NC(=O)c1ccccc1 (stereo partly specified) | 8.01%
22 | O=C(Nc1nnc(-c2ccccc2)o1)c1cccc(S(=O)(=O)N2CCOCC2)c1 | 8.5%

Row | Compound | inhibition
23 | C=CCn1c(=S)[nH]c2scc(-c3ccco3)c2c1=O | 51.7% (active)
24 | O=C(Nc1ccc2ccccc2c1)Nc1ccc2snnc2c1 | 47.6% (active)
25 | CCc1ccccc1OCC(=O)Nc1ccc(C)c(S(=O)(=O)N2CCCCCC2)c1 | 3.67%
26 | Cc1ccc(S(=O)(=O)NCCC(c2ccccc2)c2ccccc2)cc1C(=O)O | 42.4% (active)
27 | Fc1ccc2cnc(-c3ccccc3)cc2c1 | 2%
28 | CC1(C(=O)NS(=O)(=O)c2ccccc2)CCN1C(=O)Cc1ccc(-c2ccccc2)cc1 (stereo unspecified) | 41.7% (active)
29 | CCCc1ccc(OCC(=O)NNC(=S)NC(=O)c2ccco2)cc1 | 36.2% (active)
30 | C/C(=N/OC(=O)c1ccc(Br)cc1)c1ccc(C)cc1 | -2.66%
31 | CCc1nnc(NS(=O)(=O)c2ccc(NC(=S)NC(=O)/C=C/c3cccs3)cc2)s1 | 83.9% (active)
32 | CCN(CC)CCn1c2c(c(SCC(=O)Nc3nc4ccccc4s3)nc1=O)CCCC2 | -6.14%
33 | Cc1ccc(S(=O)(=O)NNC(=O)/C=C/c2cccc(F)c2)cc1 | 3.74%
34 | O=C(O)Cn1cnc2c(NCc3ccccc3)ncnc21 | 2.28%
35 | COc1ccc(OCCCC(=O)Nc2nnc(C3CCCO3)s2)cc1 (stereo unspecified) | -2.42%
36 | COC(=O)C[C@H]1CC[C@H]2[C@H](COc3ccc(NC(=O)C4CC4)cc3C(=O)N2C)O1 | -1.01%
37 | CCOc1ccc(-n2c(SCC(=O)Nc3cc(C)c(NC(=O)c4ccccc4)cc3OC)nnc2-c2cccc(Cl)c2)cc1 | 12.6%
38 | COc1ccc(C2CC=C(C(=O)O)C(c3ccccc3F)N2S(=O)(=O)c2ccc(C)cc2)cc1OC (stereo unspecified) | 24.2%
39 | Cc1ccc(/C=C/C(=O)Nc2ccc([N+](=O)[O-])c(NC(=O)/C=C/c3ccc(C)o3)c2)o1 | 51% (active)
40 | CC(C)[C@H](NC(=O)OCc1ccccc1)C(=O)OCc1ccccc1 | -7.02%
41 | Oc1ccc(-c2[nH]ncc2-c2nc3ccccc3s2)c(O)c1 | 34.9% (active)
42 | Cc1nnc(SCC(=O)Nc2ccc(S(=O)(=O)Nc3ccc(Cl)nn3)cc2)s1 | 16.9%
43 | COc1ccc(SSc2ccc(OC)cc2C(=O)O)c(C(=O)O)c1 | 2.51%
44 | O=C(Nc1ccccc1)Nc1nc2ccccc2s1 | 41.3% (active)

Row | Compound | inhibition
45 | COC(=O)Cc1nnn2c1[C@H](C)[C@H](c1ccccc1[N+](=O)[O-])OCC2 | 2.71%
46 | CC(CCN1CCC(C(O)(c2ccccc2)c2ccccc2)CC1)Oc1ccc(Cl)cc1 (stereo unspecified) | 1.34%
47 | COC(=O)[C@]12CCCCC=C1N(Cc1ccc(Cl)cc1Cl)C(=O)[C@H](CC(=O)NCc1cccc3ccccc13)C2 | 12.9%
48 | COC(=O)[C@]12C[C@H](CC(=O)NCc3cccc(C(F)(F)F)c3)C(=O)N(Cc3ccc4c(c3)OCO4)C1=C[C@H](COCc1ccccc1)O[C@@H]2C | 7.43%
49 | C=CCOc1cccc(C2C(C(=O)c3ccc(C)o3)=C(O)C(=O)N2c2nnc(C)s2)c1 (stereo unspecified) | 6.27%
50 | CCOC(CNC(=O)C1CCN(S(=O)(=O)c2ccc3nc4c(c(C(=O)O)c3c2)CC(C)CC4)CC1)OCC (stereo unspecified) | 25.9%
51 | O=C1NC(=O)C2C1C(c1ccc([N+](=O)[O-])cc1)=NN2Cc1ccccc1 (stereo unspecified) | 10.9%
52 | Cn1cc(S(=O)(=O)Nc2ccc(Cl)cc2Cl)c(=O)n(C)c1=O | 1.76%
53 | COc1ccc(-c2cc(-c3nnc(SCC(=O)Nc4cccc5ccccc45)n3N)[nH]n2)cc1 | 10.7%
54 | O=C(C(=O)N1CCC(CNC(=O)c2cccnc2Cl)CC1)c1cccs1 | 2.4%
55 | O=S(=O)(NC(=S)Nc1ccccc1)c1ccc(F)cc1 | 1.19%
56 | Cc1nc2cc(NC(=O)CSc3nc4c(C)cccc4cc3C#N)ccc2s1 | 2.03%
57 | CCCCN1C(=O)/C(=C2/C=CC=CN2C)SC1=S | -1.7%
58 | COc1ccccc1-c1ccc([C@@H]2C[C@H]3[C@H](CON3C)CN2S(=O)(=O)c2cc(Cl)cc(Cl)c2)cc1 | 5.7%
59 | CN1CCCc2nc(-c3ccccc3)ccc21 | 1.01%
60 | C=CCN=C1NC(c2ccccc2)C(C(=O)OC)=C(C)N1Cc1ccc(C(F)(F)F)cc1 (stereo unspecified) | 8.06%
61 | O=C(NCc1ccc(Cl)cc1)C1CCCN(c2nc3ccccc3o2)C1 (stereo unspecified) | 5.58%
62 | CCOc1ccc(C(=O)Nc2cccc(SC)c2)cc1 | -4.59%
63 | Cc1nnc(SC(C(=O)c2ccccc2)c2ccccc2)[nH]c1=O (stereo unspecified) | 4.12%
64 | O=S1(=O)c2ccc(N3CCN(Cc4ccccc4F)CC3)cc2Oc2ccccc2CN1Cc1cn(Cc2ccc(Cl)cc2)nn1 | 12.5%
65 | O=C1Nc2cc(C(=O)N3CCN(c4ccc(F)cc4)CC3)ccc2NC1CSCc1cccc(F)c1 (stereo unspecified) | 14.7%
66 | COc1ccc(NC(=O)C(c2ccncc2)n2c(=O)c(-c3cc4ccccc4[nH]3)nc3ccccc32)cc1 (stereo unspecified) | 19.9%

Row | Compound | inhibition
67 | O=C(CC(O)(C(F)(F)F)C(F)(F)F)Nc1ccc(Cl)c(Cl)c1 | 4.89%
68 | CCOC(=O)[C@H]1Nc2ccc(Cl)cc2[C@@H]2[C@H]1C1CC(c3ccccc31)N2C(=O)OCc1ccccc1 (stereo partly specified) | 8.62%
69 | Cc1[nH]nc2c1C(c1ccc(Br)cc1)NC2=O (stereo unspecified) | 2.38%
70 | Cn1c(=O)c2ccccc2n(CC(=O)Nc2ccc3c(c2)OCCO3)c1=O | -1.32%
71 | CN1[C@H](Cc2ccccc2)COc2cccc(N3CCSCC3)c2S1(=O)=O | 4.7%
72 | Cc1ccc(NC(=O)CSc2nc(CSc3ccc(C)cc3)cc(=O)[nH]2)cc1 | 45.1% (active)
73 | CCOC(=O)[C@]12CCCC=C1N(Cc1ccc(OC)cc1)C(=O)[C@@H]2CC(=O)NCc1cccs1 | 1.72%
74 | Cc1ccc(S(=O)(=O)/N=C2\C=C(NS(=O)(=O)c3ccc(C)cc3)C(=O)c3ccccc32)cc1 | 59.4% (active)
75 | Cc1cc(NS(=O)(=O)c2ccc(NC(=O)CSc3nnc(-c4ccc(C(C)(C)C)cc4)n3Cc3ccco3)cc2)nc(C)n1 | 37% (active)
76 | Cc1ccc(NC(=O)Nc2cc(C)nn2-c2ccccc2)cc1 | 0.22%
77 | Cn1c(SCC(=O)Nc2nccs2)nnc1-c1cccnc1 | 3.4%
78 | Cc1cccc(N=Nc2c(O)[nH]c3ccc(F)cc23)c1 | 17.5%
79 | O=C(COC(=O)c1cc([N+](=O)[O-])ccc1NCc1ccccc1)NC1CCCCC1 | -1.88%
80 | CC(=O)NC(c1ccccc1)c1nc(-c2cccc(C(C)C)c2)cs1 (stereo unspecified) | 0.86%
81 | O=C(O)CCn1cc(/C=C/C(=O)c2ccc(Cl)cc2)c(-c2cccc(Br)c2)n1 | 82.8% (active)
82 | O=C1OC(NC(=O)c2ccccc2)C(N2CCOCC2)=C1Cl (stereo unspecified) | -0.63%
83 | Cc1ccc(-n2c(SCC(=O)Nc3ccc4c(c3)OCO4)nnc2-c2ccccn2)cc1 | -1.61%
84 | COc1cc(/C=C/C(=O)O)cc(S(=O)(=O)Nc2ccccc2C(=O)NCCc2ccccc2)c1OC | 31.7%
85 | Nn1c(SCC(=O)Nc2cccc3ccccc23)nnc1-c1cc(-c2ccc(F)cc2)n[nH]1 | 9.39%
86 | NC(c1ccccc1)c1csc(NC(=O)Nc2cccc(C(F)(F)F)c2)n1 (stereo unspecified) | 42.2% (active)
